Screens from PubChem.
Hits are enriched below; roughly 4% of the tested compounds scored in any of these assays.
NR3A LBD binder: modulators (binders) of human NR3A ligand-binding domain | 340,000 compounds, 2.5% hits | Tm shift relative to glycine control, % at 25 µM | NR3A LBD differential scanning fluorimetry, Tm shift; 0% = protein alone, 100% = glycine-bound protein;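 active = melting temperature shift of at least 10% of the positive control shift, at one fixed dose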
aDG glyco act: increases alpha dystroglycan glycosylation. AID 624168. Pro5-aDG cells, alpha-DG glycosylation AlphaScreen (IIH6); 0% Pro5, 100% B10-LARGE cell signal. activation, % at 10 µM. 360,000 compounds, 0.22% hits;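 active = activation of at least 8% versus controls, or a plate z-score of at least 8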;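 also: Pro5 are CHO cells carrying HIG-tagged alpha-DG that lacks glycosylation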
ADAM10 inh: inhibits human ADAM10 | recombinant ADAM10, EDANS/DABCYL FRET peptide cleavage, 3 h | inhibition, % at 7 µM | 370,000 compounds, 0.62% hits | AID 720582;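 active = inhibition above a per-campaign cutoff equal to the mean of compounds falling between control-based bounds plus 3 SD, cut at about 20% in these data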;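 also: 0% = DMSO wells while the 100% control is not disclosed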
FAS TE block: FAS thioesterase (human) inhibition; P49327; AID 602261; recombinant FAS-TE, OMFH fluorogenic substrate, fluorescence endpoint; inhibition, % at 15 µM; 360,000 compounds, 0.67% hits;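 active = compounds whose normalised, plate-corrected inhibition of enzyme fluorescence in the single-dose primary screen is 50% or more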;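 also: 0% = DMSO with enzyme and 100% = substrate without enzyme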
Target sequence (P49327 whole entry, looked up): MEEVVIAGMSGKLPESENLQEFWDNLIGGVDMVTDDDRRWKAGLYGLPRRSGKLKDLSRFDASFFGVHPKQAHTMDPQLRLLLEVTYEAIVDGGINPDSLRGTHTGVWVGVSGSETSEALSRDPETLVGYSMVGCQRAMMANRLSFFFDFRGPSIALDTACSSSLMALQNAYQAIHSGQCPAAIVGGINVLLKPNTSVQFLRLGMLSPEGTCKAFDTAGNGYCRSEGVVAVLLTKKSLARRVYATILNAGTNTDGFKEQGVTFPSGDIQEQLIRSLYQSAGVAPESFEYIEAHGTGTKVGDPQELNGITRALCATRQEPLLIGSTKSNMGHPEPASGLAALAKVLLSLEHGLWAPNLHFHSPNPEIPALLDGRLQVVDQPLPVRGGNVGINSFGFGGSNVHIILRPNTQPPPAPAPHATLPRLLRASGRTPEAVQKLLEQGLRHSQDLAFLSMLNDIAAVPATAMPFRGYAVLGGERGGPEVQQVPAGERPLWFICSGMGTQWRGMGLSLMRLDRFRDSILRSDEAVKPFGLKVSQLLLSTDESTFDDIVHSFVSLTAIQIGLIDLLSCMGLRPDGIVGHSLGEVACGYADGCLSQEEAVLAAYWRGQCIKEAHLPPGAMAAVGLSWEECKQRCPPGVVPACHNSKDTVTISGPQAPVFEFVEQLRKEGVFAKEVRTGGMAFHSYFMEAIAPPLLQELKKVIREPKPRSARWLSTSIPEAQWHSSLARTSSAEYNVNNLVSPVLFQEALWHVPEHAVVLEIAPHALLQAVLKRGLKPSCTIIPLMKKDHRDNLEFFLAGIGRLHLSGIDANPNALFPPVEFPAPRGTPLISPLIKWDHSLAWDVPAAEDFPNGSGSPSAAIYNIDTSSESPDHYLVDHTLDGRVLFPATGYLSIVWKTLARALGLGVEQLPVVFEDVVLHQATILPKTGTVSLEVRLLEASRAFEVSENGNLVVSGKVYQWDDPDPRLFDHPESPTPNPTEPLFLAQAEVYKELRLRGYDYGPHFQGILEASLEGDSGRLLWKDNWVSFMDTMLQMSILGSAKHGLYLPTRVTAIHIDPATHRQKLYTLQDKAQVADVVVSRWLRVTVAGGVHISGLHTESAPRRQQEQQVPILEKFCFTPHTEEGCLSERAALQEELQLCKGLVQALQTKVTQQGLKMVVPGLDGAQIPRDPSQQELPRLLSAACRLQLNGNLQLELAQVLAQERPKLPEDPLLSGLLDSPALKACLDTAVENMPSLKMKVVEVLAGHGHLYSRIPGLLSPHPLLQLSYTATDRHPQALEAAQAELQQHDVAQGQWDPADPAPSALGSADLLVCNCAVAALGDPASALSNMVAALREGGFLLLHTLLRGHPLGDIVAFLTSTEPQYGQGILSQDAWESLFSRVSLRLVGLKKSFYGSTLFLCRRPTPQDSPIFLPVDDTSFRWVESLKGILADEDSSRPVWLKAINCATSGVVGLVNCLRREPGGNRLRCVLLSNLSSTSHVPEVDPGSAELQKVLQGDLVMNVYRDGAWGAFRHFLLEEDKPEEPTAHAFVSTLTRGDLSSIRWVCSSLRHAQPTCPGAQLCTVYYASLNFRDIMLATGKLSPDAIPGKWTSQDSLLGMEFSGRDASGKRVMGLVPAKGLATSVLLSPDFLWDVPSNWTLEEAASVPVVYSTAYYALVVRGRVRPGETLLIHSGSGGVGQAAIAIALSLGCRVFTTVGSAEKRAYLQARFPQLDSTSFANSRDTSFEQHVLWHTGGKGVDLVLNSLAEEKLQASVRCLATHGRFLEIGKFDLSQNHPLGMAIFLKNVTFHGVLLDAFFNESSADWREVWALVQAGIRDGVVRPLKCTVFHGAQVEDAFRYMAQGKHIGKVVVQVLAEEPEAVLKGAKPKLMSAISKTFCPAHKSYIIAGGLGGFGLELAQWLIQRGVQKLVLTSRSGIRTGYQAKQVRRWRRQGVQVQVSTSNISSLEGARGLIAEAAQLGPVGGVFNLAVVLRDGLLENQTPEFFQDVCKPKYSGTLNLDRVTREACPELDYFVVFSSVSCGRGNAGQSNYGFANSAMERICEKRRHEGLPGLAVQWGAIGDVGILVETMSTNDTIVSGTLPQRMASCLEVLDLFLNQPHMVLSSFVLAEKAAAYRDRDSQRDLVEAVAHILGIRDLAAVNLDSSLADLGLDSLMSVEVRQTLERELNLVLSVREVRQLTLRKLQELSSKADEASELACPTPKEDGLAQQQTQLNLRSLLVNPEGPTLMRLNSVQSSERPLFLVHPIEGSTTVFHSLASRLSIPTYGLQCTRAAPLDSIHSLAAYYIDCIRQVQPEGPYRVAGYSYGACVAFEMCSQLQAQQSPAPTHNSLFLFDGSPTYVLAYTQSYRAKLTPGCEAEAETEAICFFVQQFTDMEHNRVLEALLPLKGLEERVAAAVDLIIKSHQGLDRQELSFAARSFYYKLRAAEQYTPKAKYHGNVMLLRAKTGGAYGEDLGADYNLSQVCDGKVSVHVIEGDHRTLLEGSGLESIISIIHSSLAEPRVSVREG
ADAM17 inh: inhibitors of human ADAM17. inhibition, % at 6.95 µM. 370,000 compounds, 0.83% hits. recombinant ADAM17, EDANS/DABCYL FRET peptide cleavage. P78536. AID 720648;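 active = inhibition above the mean of compounds lying between control limits plus 3 SD, set per campaign, cut at about 8.5% in these data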;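 also: 0% = DMSO-only wells as the low control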
FAS-TE inh conf: confirmation of human fatty acid synthase thioesterase inhibitors; shares compounds with FAS TE block; recombinant FAS-TE, OMFH fluorogenic substrate, fluorescence; inhibition, % at 15 µM; 2,300 compounds, 45% hits;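 active = compounds inhibiting the enzyme by at least 50% at 15 µM in any one of the replicates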;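 also: 0% = enzyme with DMSO only and 100% = wells lacking enzyme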
ADAM10 confirm: confirmation of inhibitors of human ADAM10. shares compounds with ADAM10 inh. ADAM10 QFRET peptide cleavage, EDANS fluorescence. inhibition, % at 6.95 µM. 2,100 compounds, 1% hits. AID 743208;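 active = inhibition above about 20% chosen separately for each screening run, limit read from the data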;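 also: 0% = DMSO wells and 100% = marimastat wells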
ADAM17 counter: counter-screen for ADAM10 exosite inhibitors: inhibitors of human ADAM17; shares compounds with ADAM10 inh; ADAM17 QFRET peptide cleavage, EDANS fluorescence; inhibition, % at 6.95 µM; 2,100 compounds, 0.5% hits;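 active = mean triplicate inhibition above the solvent-only control wells' mean plus 3 SD, cut at about 12% in these data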;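 also: 0% = DMSO wells and 100% = marimastat wells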
ADAM10 counter: inhibits human ADAM10 in ADAM17 exosite counter-screen; inhibition, % at 6.95 µM; shares compounds with ADAM17 inh; recombinant ADAM10, EDANS/DABCYL FRET peptide cleavage, 3 h; 2,900 compounds, 47% hits; AID 743256;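 active = mean inhibition over the triplicate runs exceeds the activity threshold set in the earlier primary screen, cut at about 20% in these data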;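 also: 0% = DMSO wells and 100% = marimastat wells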
ADAM17 confirm: confirmation of inhibitors of human ADAM17; inhibition, % at 6.95 µM; AID 743257; shares compounds with ADAM17 inh; 2,900 compounds, 65% hits; recombinant ADAM17, EDANS/DABCYL QFRET peptide cleavage;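 active = mean inhibition across replicates above the hit cutoff set in the primary screen, cut at about 8.5% in these data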;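 also: 0% = DMSO wells and 100% = marimastat wells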
The depositor's hits bear a star; . = no result shown.

SMILES	NR3A LBD binder	aDG glyco act	ADAM10 inh	FAS TE block	ADAM17 inh	FAS-TE inh conf	ADAM10 confirm	ADAM17 counter	ADAM10 counter	ADAM17 confirm
Cc1cccc(NS(=O)(=O)c2ccc3[nH]c(=O)cc(C(=O)OC(C)C(=O)Nc4ccc([N+](=O)[O-])cc4)c3c2)c1 (stereo not given)	11*	0	25*	87*	15*	93*	10	4	4	12*
O=C(COc1cccc(Oc2ccccc2)c1)Nc1ccc(SC(F)F)cc1	1	1	18	81*	10*	55*	.	.	32*	18*
CC(=O)c1cnc(Nc2nc(C)c3cc(C)c(C)cc3n2)nc1C	-1	1	-10	-7	-1	.	.	.	.	.
C[C@@H]1CN([C@H](C)CO)C(=O)c2cc(NC(=O)Nc3ccc(F)cc3)ccc2O[C@@H](C)CCCCO[C@H]1CN(C)S(=O)(=O)c1cccs1	.	-1	30*	81*	8.9*	78*	5	2	42*	21*
CCCCCCCCOC(=O)C1=C(C)Nc2nnnn2C1c1cccs1 (stereo not given)	-7	1	20*	62*	10*	41	8	3	21*	8
Cc1ccc(S(=O)(=O)Nc2ccc(-c3csc(-c4ccccc4)n3)cc2)cc1	24*	0	31*	72*	15*	27	19	6	24*	20*
COc1ccc([N+](=O)[O-])cc1NC(=O)CSc1ccc2ccccc2c1	1	5	10	55*	9.6*	44	.	.	21*	8
Cc1cc(Br)ccc1NC(=O)CN(C)C(=O)C1CSC2(C)CCC(=O)N12 (stereo not given)	-1	0	-3	-4	-1	.	.	.	.	.
CCn1c(SCC(=O)Nc2ncc(C(F)(F)F)cc2Cl)nnc1-c1cccc(C)c1	0	0	4	80*	10.0*	81*	.	.	1	2
COc1c(C(=O)Nc2ccc(CN3CCOCC3)cc2)cc2ccccc2c1Br	-1	0	15	10	3	.	.	.	.	.
COc1ccc(CCNC2=CC(=O)N(c3ccc(F)cc3)C2=O)cc1	-1	0	0	0	-2	.	.	.	.	.
COc1cccc(C(=O)CSc2nc3ccccc3n2CC(=O)N2CCOCC2)c1	-1	0	5	-2	1	.	.	.	.	.
Cn1c(N/N=C/c2cccs2)cc(=O)n(C)c1=O	-1	0	-91	-2	-31	.	.	.	.	.
O=C(OCc1csc(Nc2ccccc2)n1)c1ccc(Cl)cc1	11*	0	24*	52*	12*	14	11	4	45*	18*
COCCOc1ccc(C(F)(F)F)cc1NC(=O)COC(=O)c1cc([N+](=O)[O-])ccc1N1CCOCC1	-10	0	22*	72*	8.9*	30*	2	0	17	8.9*
COc1cc2c(cc1NC(=O)COC(=O)[C@@H](NS(=O)(=O)c1ccccc1)C(C)C)oc1ccccc12	7	0	19	67*	11*	-5	.	.	-5	5
O=C1OCCN1C(=O)[C@H]1[C@H](c2ccc([N+](=O)[O-])cc2)C(c2ccccc2)=NN1c1ccc(Br)cc1	9	0	17	90*	11*	12	.	.	15	12*
O=C(O)CCC(=O)Nc1cccc2cccnc12	-1	0	-10	-6	-1	.	.	.	.	.
CN(C(=O)Nc1ccc(Cl)cc1Cl)[C@H]1c2cc(Br)ccc2OC[C@H]1CO	-7	0	27*	50*	15*	50*	4	1	28*	12*
CCOc1ccc(C(=O)NCC(=O)OCc2csc(-c3ccccc3)n2)cc1	-16	0	-1	21	-2	.	.	.	.	.
CCOC1=C2[C@@H](CN(S(=O)(=O)c3ccc(C)cc3)[C@H]2c2cccc3ccccc23)[C@H]2C(=O)N(Cc3ccccc3)C(=O)[C@H]2C1	.	0	25*	60*	8.8*	17	8	2	21*	14*
CC(C)(C)c1cc(C(=O)NNc2cc(C(F)(F)F)ccc2Cl)n(Cc2ccccc2)n1	3	0	19	54*	10*	15	.	.	27*	10*
Cc1ccc(C(=O)CC2C(=O)N(c3ccccc3)C(=S)N2c2ccccc2)cc1 (stereo not given)	2	0	16	53*	9.3*	16	.	.	44*	19*
COc1cc2c(cc1NC(=O)COc1ccccc1OC)oc1ccccc12	-2	0	2	-4	-5	.	.	.	.	.
CCn1c(SCC(=O)NC(C)c2ccccc2)nc2ccccc21 (stereo not given)	0	0	.	-3	.	.	.	.	.	.
O=C(NCCc1c[nH]c2ccccc12)C1CCN(S(=O)(=O)c2ccc(F)cc2)CC1	-3	0	-4	3	-3	.	.	.	.	.
O=C(Nc1cccc(O)c1)C1CC(c2c(F)cccc2Cl)=NO1 (stereo not given)	-2	0	2	-1	-5	.	.	.	.	.
O=c1c(Cc2ccc(Cl)cc2)c(O)ccn1Cc1cccc(Cl)c1	-7	0	3	10	-2	.	.	.	.	.
O=C(/C=C/c1cccc([N+](=O)[O-])c1)NCCSCc1ccccc1Cl	-4	0	19	75*	8.9*	8	.	.	27*	14*
CCOC(=O)C1(C)NC(c2ccco2)C2C(=O)N(c3ccc(C)cc3)C(=O)C21 (stereo not given)	-6	0	-6	-12	-3	.	.	.	.	.
